High-throughput results (PubChem BioAssay)
This is one part of a sample in which hits are shown more often than they occur.
C diff growth = inhibitors of Clostridium difficile growth; Clostridium difficile clinical isolate growth, OD600, 24 h; hits give low values; growth activity, negative = inhibition, % at 16 µg/mL (by protocol); 0.25% of 86,000 active;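 active = mean growth activity at or below -80% and every replicate also at or below -80%; inconclusive = mean at or below -80% but some replicate above -80%; inactive = mean growth activity above -80%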
T cruzi growth-1 = T. cruzi proliferation inhibition | T. cruzi beta-gal in NIH3T3, GalScreen luminescence, 90 h | inhibition, % at 8.34 µM | 5.9% of 77,000 active | AID 624255;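 active = mean inhibition above about 93%, with at least 55% of replicates each passing it, limit read from the data, passing the limit was not always enough; inconclusive = only one of those two conditions holds; inactive = neither condition holds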
T cruzi growth-2 = blocks T. cruzi growth in NIH3T3 host cells. shares compounds with T cruzi growth-1. inhibition, % at 8.35 µM. 72% of 5,600 active. AID 651739. T. cruzi beta-gal in NIH3T3, GalScreen luminescence, 90 h;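 active = mean replicate inhibition above about 95% and at least 55% of replicates individually reaching it, limit read from the data; inconclusive = only one of the two criteria is met; inactive = neither criterion is met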
T cruzi growth-3 = Trypanosoma cruzi proliferation inhibition. T. cruzi beta-gal in NIH3T3, GalScreen luminescence, 90 h. 21% of 5,600 active. shares compounds with T cruzi growth-1. inhibition, % at 2.09 µM;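 active = mean inhibition above about 95%, with at least 55% of replicates also reaching it, limit read from the data; inconclusive = meets just one of the two conditions; inactive = meets neither condition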
3T3 cytotox = NIH/3T3 (mouse) viability loss; cytotoxicity (signal decrease), % at 8.35 µM; shares compounds with T cruzi growth-1; 14% of 5,600 active; NIH/3T3 viability, CellTiter-Glo ATP luminescence, 90 h; AID 651742;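 active = mean signal decrease across replicates above about 35% based on untreated-well scatter, with enough replicates individually passing, limit read from the data; inconclusive = no rule stated though some were filed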
NIH3T3 tox 2 = NIH/3T3 (mouse) viability loss; shares compounds with T cruzi growth-1; NIH/3T3 viability, CellTiter-Glo ATP luminescence, 90 h; AID 651744; 56% of 5,600 active; inhibition, % at 24.9 µM;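 active = mean loss of cell viability signal at or above a set limit, and enough replicates individually reaching it; inconclusive = meets only the mean limit or only the replicate share; inactive = meets neither condition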
A number is an active result; – = inactive; ? = inconclusive; · = not tested or not shown; ! = not active in a repeat.

SMILES	C diff growth	T cruzi growth-1	T cruzi growth-2	T cruzi growth-3	3T3 cytotox	NIH3T3 tox 2
OC[C@H]1[C@H](c2ccc(-c3ccc(F)cc3)cc2)[C@@H]2CN(Cc3cccnc3)CCCCN12	–	110	114	–	–	103
C[C@@H]1CCCCO[C@@H](CN(C)Cc2ccc(C(F)(F)F)cc2)[C@H](C)CN([C@H](C)CO)C(=O)c2cc(NC(=O)Nc3cccc4ccccc34)ccc2O1	–	?	105	115	–	–
O=C(C1CC1)N1CCCCN2[C@@H](CO)[C@@H](c3ccc(C#CC4CC4)cc3)[C@@H]2C1	–	–	·	·	·	·
CN1c2ccc(-c3ccccc3F)cc2[C@H]2[C@H](CCN2S(=O)(=O)c2ccccc2F)[C@@H]1CO	–	–	·	·	·	·
CCCN(C)C[C@@H]1OCCCC[C@H](C)Oc2ccc(NC(=O)C3CCCCC3)cc2C(=O)N([C@@H](C)CO)C[C@@H]1C	–	112	96	–	–	–
C[C@H](CO)N1C[C@H](C)[C@H](CN(C)C(=O)NC2CCCCC2)OCc2ccccc2-c2ccccc2C1=O	–	–	·	·	·	·
Cc1ccc(-c2ccc3c(c2)O[C@@H](CN(C)Cc2ccccn2)[C@H](C)CN([C@H](C)CO)S3(=O)=O)cc1	–	–	·	·	·	·
O=C(C[C@@H]1CC[C@@H]2[C@H](COC[C@H](O)CN2C(=O)Nc2ccc(C(F)(F)F)cc2)O1)NC1Cc2ccccc2C1	–	–	·	·	·	·
CN1[C@@H]2Cn3c(ccc(-c4cccnc4)c3=O)[C@H]1[C@@H](C(=O)NCCc1ccccc1)[C@@H]2CO	·	–	·	·	·	·
Cc1noc(C)c1NC(=O)N1C[C@H](O)COC[C@@H]2O[C@@H](CC(=O)NCC3CCCCC3)CC[C@H]21	–	–	·	·	·	·
COc1ccc(S(=O)(=O)Nc2ccc3c(c2)C(=O)N([C@@H](C)CO)C[C@H](C)[C@H](CN(C)S(=O)(=O)c2ccc(Cl)cc2)OCCCC[C@@H](C)O3)cc1	–	98.8	103.8	–	–	–
N#Cc1cccc(-c2ccc([C@@H]3[C@H](CO)N4CCCCN(C(=O)Nc5ccc(F)cc5)C[C@@H]34)cc2)c1	–	–	·	·	·	·
C[C@H]1CN([C@@H](C)CO)C(=O)c2cccc(NC(=O)c3cnccn3)c2O[C@H]1CN(C)S(C)(=O)=O	–	–	·	·	·	·
CCNC(=O)[C@H]1[C@H](CO)[C@H]2Cn3c(ccc(-c4ccccc4)c3=O)[C@H]2N1CC1CC1	–	–	·	·	·	·
CCCN(C)C[C@@H]1OCCCC[C@H](C)Oc2ccc(NC(=O)Nc3ccc(C(F)(F)F)cc3)cc2C(=O)N([C@H](C)CO)C[C@@H]1C	–	–	·	·	·	·
CC(C)NC(=O)N(C)C[C@@H]1OCCCC[C@@H](C)Oc2ccc(NS(C)(=O)=O)cc2C(=O)N([C@@H](C)CO)C[C@H]1C	·	–	·	·	·	·
CC(=O)N1[C@H](CO)[C@@H]2c3ccccc3N(C(=O)Nc3cc(F)ccc3F)C[C@@H]21	–	–	·	·	·	·
C[C@H](CO)N1C[C@H](C)[C@@H](CN(C)C(=O)Nc2ccc3c(c2)OCO3)OCCCC[C@H](C)Oc2ccc(NC(=O)Nc3ccc(C(F)(F)F)cc3)cc2C1=O	–	–	·	·	·	·
COc1ccc(C#Cc2cnc3c(c2)C(=O)N([C@@H](C)CO)C[C@@H](C)[C@@H](CN(C)CC2CCCC2)O3)cc1	–	–	·	·	·	·
COc1ccc(C#Cc2ccc3c(c2)[C@H]2[C@H](CCN2S(=O)(=O)C2=NC(C)C=N2)[C@@H](CO)N3C)cc1 (stereo partly specified)	–	–	·	·	·	·
O=C(Nc1ccccc1)N1C[C@@H]2N[C@H](C1)C2c1ccc(-c2cccnc2)cc1 (stereo partly specified)	–	·	·	·	·	·
CC(C)CC#Cc1ccc2c(c1)O[C@@H](CN(C)C(=O)Cc1ccncc1)[C@H](C)CN([C@H](C)CO)S2(=O)=O	–	–	·	·	·	·
C[C@@H]1CN([C@@H](C)CO)C(=O)c2cc(N(C)C)ccc2O[C@@H]1CN(C)Cc1ccc(Cl)c(Cl)c1	–	–	·	·	·	·
COc1cccc(NC(=O)N[C@@H]2CC[C@H](CC(=O)Nc3ccccc3)O[C@H]2CO)c1	–	·	·	·	·	·
CC(C)C#Cc1ccc([C@@H]2[C@@H](C#N)N(C(=O)C3CCC3)[C@H]2CO)cc1	–	?	101	–	–	33
SMILES	C diff growth	T cruzi growth-1	T cruzi growth-2	T cruzi growth-3	3T3 cytotox	NIH3T3 tox 2
C[C@H]1CN([C@@H](C)CO)S(=O)(=O)c2ccc(/C=C/c3ccccc3)cc2O[C@H]1CN(C)CC1CC1	–	103.2	106.1	–	–	104.5
C[C@@H]1CN([C@@H](C)CO)C(=O)CCCn2cc(nn2)CO[C@@H]1CN(C)C(=O)Nc1cccc(C(F)(F)F)c1	–	151.7	–	–	–	–
Cc1ccc(-c2ccc3c(c2)O[C@H](CN(C)C(=O)Nc2ccc(F)cc2)[C@H](C)CN([C@H](C)CO)S3(=O)=O)cc1	–	122	110	–	–	66
Cc1cccc(S(=O)(=O)N(C)C[C@@H]2OCc3ccccc3-c3c(n(C)c4ccccc34)C(=O)N([C@@H](C)CO)C[C@H]2C)c1	·	–	·	·	·	·
COc1ccc(C#Cc2ccc3c(c2)[C@@H]2[C@@H](CCN2C(=O)C2CCCCC2)[C@@H](CO)N3)cc1	–	101	101	–	–	95
COc1cccc(NC(=O)N(C)C[C@@H]2Oc3cc(-c4ccccc4F)ccc3S(=O)(=O)N([C@H](C)CO)C[C@@H]2C)c1	–	98	111	–	–	50
Cc1ccccc1-c1ccc([C@H]2[C@@H](CO)N3CCCCN(C(=O)Nc4ccc(F)cc4)C[C@@H]23)cc1	–	104	107	–	–	56
COc1ccc(NC(=O)N(C)C[C@@H]2OCCCC[C@@H](C)Oc3ccc(NC(=O)NC4CCCCC4)cc3C(=O)N([C@@H](C)CO)C[C@@H]2C)cc1	–	–	·	·	·	·
COc1ccc(S(=O)(=O)Nc2ccc3c(c2)[C@H]2C[C@@H](CC(=O)NCC4CC4)O[C@H](CO)[C@H]2O3)cc1	·	–	·	·	·	·
C[C@@H]1CCCCO[C@H](CN(C)C(=O)Nc2ccc(C(F)(F)F)cc2)[C@@H](C)CN([C@H](C)CO)C(=O)c2cc(NC(=O)Cc3ccccc3)ccc2O1	–	–	·	·	·	·
COc1ccc(S(=O)(=O)N(C)C[C@@H]2Oc3cc(-c4ccccc4OC)ccc3S(=O)(=O)N([C@H](C)CO)C[C@H]2C)cc1	–	127	102	–	–	58
